# Compound activity: PubChem BioAssay, National Center for Advancing Translational Sciences (NCATS)
# In the library only some 7.5% were active in any assay of this set; here they are far more common.
# ELG1 genotox – inducers of genotoxicity in HEK293T ELG1-luciferase cells | HEK293T ELG1-luciferase reporter, luminescence, 16 h | Potency, µM (top dose mostly 46 µM), usual class: activators | 330,000 compounds, 1.3% hits; note: nearly all actives have a fitted effect of over 60% in size
#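 Quantitative HTS format in 1536-well plates. HEK293T ELG1-luciferase reporter cells receive test compound and are incubated 16 hr at 37 °C, 5% CO2; ONE-Glo added, 30 min room temperature, then luminescence read.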
# NPC1 prom act – activates the NPC1 promoter | Huh7 NPC1 promoter luciferase reporter, 24 h | Potency, µM (titrated, usually from 9.22 µM), actives largely listed as activators | 320,000 compounds, 2.4% hits; note: nearly all actives have a fitted effect of over 60% in size
#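 Cells: Huh7 expressing luciferase under the NPC1 promoter, 1500/well. Seeded 2 h, compound added, incubated 24 h at 37 °C. Luciferase reagent, 10 min ambient, then luminescence.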
# Rab9 prom act – activators of Rab9 promoter | Huh7 Rab9 promoter-luciferase reporter, luminescence, 24 h | 320,000 compounds, 2.8% hits | Potency, µM (doses to about 9.22 µM), usual class: activators | AID 485297; note: nearly all actives have a fitted effect of over 60% in size
#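 Measured in stably transfected Huh7 cells bearing a Rab9 promoter–luciferase construct: 24 h compound treatment at 37 °C, followed by luminescence detection.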
# FLuc counter – firefly luciferase modulation, counter-screen for miR-21 project; P08659; purified FLuc, Km substrates, luminescence inhibition; Potency, µM (highest dose often 57.5 µM), actives largely listed as inhibitors; 360,000 compounds, 6.9% hits; note: nearly all actives have a fitted effect of over 55% in size
# Target sequence (P08659 whole entry, looked up): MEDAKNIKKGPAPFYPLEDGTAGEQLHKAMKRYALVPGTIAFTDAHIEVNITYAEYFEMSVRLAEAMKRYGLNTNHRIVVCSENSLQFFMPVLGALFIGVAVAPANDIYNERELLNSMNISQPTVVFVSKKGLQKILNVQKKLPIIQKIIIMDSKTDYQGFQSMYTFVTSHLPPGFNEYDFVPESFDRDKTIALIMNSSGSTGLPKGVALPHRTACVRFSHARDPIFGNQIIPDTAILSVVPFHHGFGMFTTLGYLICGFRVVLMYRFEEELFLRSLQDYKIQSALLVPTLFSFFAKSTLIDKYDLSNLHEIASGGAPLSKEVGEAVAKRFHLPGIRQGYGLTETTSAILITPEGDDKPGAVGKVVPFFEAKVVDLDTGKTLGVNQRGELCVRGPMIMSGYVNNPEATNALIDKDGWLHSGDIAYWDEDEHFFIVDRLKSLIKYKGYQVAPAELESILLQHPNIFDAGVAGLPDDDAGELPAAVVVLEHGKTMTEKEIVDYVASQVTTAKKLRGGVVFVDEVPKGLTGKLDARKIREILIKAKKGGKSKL
#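 Biochemical qHTS of compounds, final roughly 60 µM downward over six points, against 10 nM purified firefly luciferase using Km concentrations of substrates (10 uM D-luciferin, 10 uM ATP) in Tris acetate pH 7.5 buffer; luminescence output.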
# SMN2 splice up – SMN2 splice variant enhancement; HEK293 SMN2-luciferase splicing reporter, luminescence, 30-36 h; Potency, µM (doses to about 46.1 µM), most hits filed as activators; 210,000 compounds, 2.8% hits; AID 1458; note: nearly all actives have a fitted effect of over 55% in size
#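 HEK293 cells carry an SMN2 minigene-luciferase reporter in which exon 7 inclusion puts luciferase in frame. Cells were seeded at 2000 cells/well, attached for 10-12 hours, then exposed to compounds for 30-36 hours at 37C before ONE-Glo luminescence.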
# A number is an active result; n = inactive; u = inconclusive; x = no result given; [ ] = remark or other dose. Calls come from the whole dose curve; as a rule, active = well fitted curve in the direction sought with a large enough effect; inconclusive = small, poorly fitted or top-dose-only effect, or another doubt; inactive = no such curve, though single readings can be large; an effect the other way counts as inactive or inconclusive.
SMILES,ELG1 genotox,NPC1 prom act,Rab9 prom act,FLuc counter,SMN2 splice up
COc1ccc(NC(=O)c2ccccc2NC(=O)CSc2ccc(C)cc2)cc1,u,n,u,n,n
CCN(CC)c1ccc(NC(=O)Nc2cccc(C(C)=O)c2)cc1,x,x,x,1.7µM,n
O=C(Nc1ccncc1)c1ccc2c(c1)C(=O)N(CC1CCCO1)C2=O (stereo not given),n,n,n,n,n
Cc1nc(SCC2(C)CC2(Cl)Cl)n[nH]1 (stereo not given),n,n,n,n,x
CC1CCN(c2ccc(NC(=O)Cn3c(=O)oc4ccccc43)cc2)CC1,n,n,n,n,x
O=C(Cc1ccc(F)cc1)NC1CC(=O)N(c2ccccc2)C1 (stereo not given),x,x,x,n,x
Brc1ccc(C2=NC(Cc3ccccc3)CO2)cc1 (stereo not given),u,u,u,6.7µM,7.1µM
COc1ccc2cc([S+]([O-])Cc3ncc(C)c(OC)c3C)nc2c1,x,n,n,x,x
Cc1cccc(CNC(=O)c2cc3cc(S(=O)(=O)N4CCCCC4)ccc3n2C)c1,x,x,x,n,x
C(/CCc1ccccc1)=N\Nc1nc2ccccc2[nH]1,u,n,n,2.1µM,n
COc1ccc(-c2cc(-c3c(O)c(OC)c4occc4c3OC)[nH]n2)cc1OC,n,n,n,17µM,n
Sc1oc(-c2ccccc2)cc1C=Nc1ccccc1,11.6µM,n,n,2.13µM,n
Cc1cc(C)c2c(N)c3cccc(C)c3nc2n1,n,n,n,n,17.8µM
COc1ccccc1NC(=O)C1CCN(S(=O)(=O)c2ccc3c(c2)oc(=O)n3C)CC1,x,x,x,n,n
CC(C)(C)c1csc(NC(=O)CS(=O)(=O)c2ccccc2)n1,u,n,n,u,x
CC(=O)c1cccc(NC(=O)Nc2ccc(C(=O)N3CCCC3)cc2)c1,n,n,n,6.7µM,n
O=C(Nc1ccc2oc(-c3ccccc3F)nc2c1)c1ccc2c(c1)OCCO2,n,n,n,6.75µM,n
N/C(=N\OC(=O)Cc1ccc(Cl)cc1)c1ccccn1,16.4µM,n,n,9.53µM,n
O=C(Nc1ccccc1C(F)(F)F)c1cc2ccccn2n1,x,x,x,1.9µM,x
Cc1ccc(S(=O)(=O)c2nc(-c3ccccc3Cl)oc2N(C)C)cc1,u,n,n,15µM,x
O=C(OCC(=O)N1CCCC1=O)C1COc2ccccc2O1 (stereo not given),n,n,n,n,n
CC(=O)Nc1ccc(/C=C/c2ccc3c([N+](=O)[O-])cccc3n2)cc1,u,u,1.12µM,u,u
Cc1ccc2oc(-c3ccco3)nc2c1,u,u,u,4.8µM,n
Cc1ccc(Nc2nnc(-c3ccc4c(c3)OCO4)o2)c(C)c1,u,u,u,8.5µM,n[9.22 µM]
O=C(COC(=O)CC1CC2CCC1C2)NCc1ccccc1 (stereo not given),n,x,x,x,x
SMILES,ELG1 genotox,NPC1 prom act,Rab9 prom act,FLuc counter,SMN2 splice up
COc1ccccc1CNC(=O)CSc1ccccc1,u,u,3.2µM,u,u
O=C(Nc1ccc(F)cc1)c1nsc(Cl)c1Cl,u,3.5µM,3.2µM,4.8µM,11µM
CC(C)(C)n1ncc2c(=O)n(CC(=O)NCc3ccco3)cnc21,u,3.16µM,3.16µM,u,12.6µM
COc1cccc(CNC(=O)c2c(C)nn(-c3ccc(F)cc3)c2-n2cccc2)c1,x,x,x,n,x
CCC1CN(C(=O)N2CCC(C(=O)N3CCN(c4cc(C)ccc4C)CC3)CC2)c2ccccc2O1 (stereo not given),x,x,x,1.9µM,x
CCOC(=O)c1cccc(NC(=O)c2cc3ccccn3n2)c1,x,x,x,3.01µM,x
Cc1cc(NC(=O)n2ncc3c(C)cccc32)ccc1Br,x,x,x,n,x
CCN(Cc1ccccc1)C(=O)COc1ccccc1,n,n,n,n,x
COc1ccc(OCC(=O)N(Cc2cccc(OC)c2)C2CCS(=O)(=O)C2)cc1 (stereo not given),x,x,x,n,n
COc1ccc(C(=O)NCCn2cc(SCc3c(F)cccc3Cl)c3ccccc32)cc1,x,x,x,n,n
CC(C)Cc1csc(NC(=O)c2ccc(Br)cc2)c1C(=O)O,n,n,n,26.9µM,x
CCOC(=O)c1c(C)[nH]c(C(=O)COC(=O)CCSc2ccccc2)c1C,u,n,n,17µM,n
CC(C)CC[n+]1ccccc1/C=C/c1ccc(N(C)C)cc1,n,n,n,n,x
O=C(CSc1ccccc1)Nc1ccccc1C(=O)O,x,x,x,21.3µM,n
Cc1ccc(C(=O)O/N=C/c2ccc3c(c2)OCO3)cc1,n,n,n,1.2µM,n
N#C/C(=C\c1ccc(OCc2ccc(C(=O)O)cc2)cc1)C(=O)NCc1ccccc1,n,n,n,n,x
COc1ccccc1C(=O)N/N=C/c1c[nH]c2ccccc12,n,n,n,16.9µM,x
Cc1ccccc1N1CCN(C2=NC(=O)/C(=C\c3cccs3)S2)CC1,n,n,n,9.5µM,u
CCOc1cccc(C(=O)NC(=S)Nc2ccc3c(c2)OCCO3)c1,u,n,u,8.5µM,n
O=C(NCCS(=O)(=O)N1CCN(c2cccc(Cl)c2)CC1)C(c1ccccc1)c1ccccc1,x,x,x,n,x
Cc1ccc(-n2c(SCC(=O)N3CCC(C)CC3)nc3c([nH]c4ccccc43)c2=O)cc1,x,x,x,n,x
COc1ccc(C(=O)Nc2ccc(CN3CCOCC3)cc2)cc1Br,n,n,n,15µM,x
COc1ccc(C(=O)Nc2ccc(NC(=O)c3ccccn3)cn2)cc1,n,n,n,u,x
COc1ccc(OC)c(Cc2nnc(CCC(=O)NCc3ccc(C)s3)o2)c1,n,n,n,n,x
c1ccc(-c2nc3cc4ccccc4cc3[nH]2)nc1,0.231µM,0.631µM,0.631µM,0.107µM,0.447µM
SMILES,ELG1 genotox,NPC1 prom act,Rab9 prom act,FLuc counter,SMN2 splice up
O=C(O)Cc1sc(Nc2cccc3ccccc23)nc1-c1ccccc1,n,n,n,24µM,x
O=C1/C(=C/c2ccc(Br)cc2)Oc2cc(O)ccc21,n,n,u,3.8µM,x
Cc1ccc(NC(=O)/C=C/c2ccco2)nc1,4.11µM,u,n,6.01µM,14.1µM
O=C(O)CCC(=O)c1ccc2ccc3cccc4ccc1c2c34,n,n,n,21µM,n[9.22 µM]
CCOc1ccc(CNc2nnnn2C)cc1,n,n,n,n,x
CCc1nc(SCC(=O)N2CCN(C(=O)c3ccco3)CC2)c2c3c(sc2n1)CCCC3,n,n,n,16.9µM,n
CN(C)c1ccc(/C=C/C(=O)c2cccnc2)cc1,n,n,n,3µM,x
Cc1ccccc1NC1=CC(=O)CC(C)(C)C1,n,n,n,n,n
CSc1nc(N)c2ncn([C@@H]3O[C@H](COP(=O)(O)OP(=O)(O)O)[C@H](O)[C@H]3O)c2n1,x,x,x,x,n
O=C(O)c1cc(NC(=O)c2ccc3c(c2)C(=O)N(Cc2cccnc2)C3=O)cc(C(=O)O)c1,n,n,n,n,x
COc1ccc(-c2cc3nc(C)n(N)c(=O)c3s2)cc1,u,0.079µM,0.0032µM,0.076µM,x
Nc1nc(-c2ccc(Oc3ccccc3)cc2)c(CC(=O)O)s1,n,n,n,u,x
O=C(CSc1nnc(NC(=O)c2ccccc2F)s1)NC1CC1,n,u,u,15.1µM,x
Cc1ccc(CNC(=O)c2ccc[nH]2)cc1,n,n,n,n,n
O=C(O)[C@H](CCc1ccccc1)N1C(=O)c2ccccc2C1=O,x,x,x,x,n[9.22 µM]
